Hits are enriched below; roughly 6.1% of the tested compounds scored in any of these assays.
ERG Ets-DNA blk: qHTS for Small Molecule Inhibitors of the ERG Ets/DNA interaction | Transcriptional regulator ERG (Homo sapiens), P11308 | Potency, µM (series often up to 76.9 µM), for the others: at the highest dose FP activity, negative = inhibition, usual class: inhibitors | fluorescence polarization, His-ERG Ets domain / labelled DNA | hit rate 0.028% among 370,000; active = well fitted inhibition curve with a large enough effect in the polarisation, with a control signal flat; the % refers to the polarisation;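 note: polarization taken with two DNA probes labelled with fluorescein and Texas red; potency is the fitted concentration of half-maximal effect; % of control where 0% means no effect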
Target sequence (P11308 whole entry, looked up, the tested form may be a part): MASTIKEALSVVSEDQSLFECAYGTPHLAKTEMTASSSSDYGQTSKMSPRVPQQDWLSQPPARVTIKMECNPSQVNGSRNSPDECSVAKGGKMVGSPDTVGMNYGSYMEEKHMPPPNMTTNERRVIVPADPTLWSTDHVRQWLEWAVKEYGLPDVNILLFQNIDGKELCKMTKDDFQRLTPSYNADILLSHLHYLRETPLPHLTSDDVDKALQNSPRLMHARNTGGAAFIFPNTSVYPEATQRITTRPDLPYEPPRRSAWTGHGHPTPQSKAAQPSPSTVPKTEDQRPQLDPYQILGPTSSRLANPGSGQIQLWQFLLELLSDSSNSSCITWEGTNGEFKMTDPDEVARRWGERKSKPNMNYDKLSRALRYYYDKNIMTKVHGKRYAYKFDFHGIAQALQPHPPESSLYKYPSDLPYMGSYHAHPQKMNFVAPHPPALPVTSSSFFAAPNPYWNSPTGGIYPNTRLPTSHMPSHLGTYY
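His-tagged ERG Ets domain (1 uM in the protein solution; 300mM KCl, 50mM Tris-HCl, 1mM EDTA, 1mM DTT, pH 7.5) received compound, then a probe mix of 5 nM fluorescein-DNA and 100nM Texas-615-DNA. Fluorescence polarization was read for both dyes.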
D3 ag: qHTS of D3 Dopamine Receptor Agonist: qHTS | hit rate 0.58% among 410,000 | AID 652048, 2013 | max activation, % | D(3) dopamine receptor (Homo sapiens), P35462 | D3R DiscoveRx beta-arrestin cells, luminescence, 90 min; in the data active = max activation above about 30%; note: 0% is about no effect
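Agonist-mode cell screen: cells plated at 1500/well and incubated overnight at 37 °C, then exposed to library compounds for 90 min at 37 °C. Detection reagent was added for 30–60 min at room temperature, and luminescence was read.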
D1 ag: Allosteric Agonists of the Human D1 Dopamine Receptor: qHTS; D(1A) dopamine receptor (Homo sapiens), P21728; activation, % at 2 µM; HEK293 T-REx D1 cells, calcium flux, agonist mode; hit rate 1% among 360,000; in the data active = activation above about 30%; note: 0% is about no effect
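Tetracycline-induced HEK293 TREx D1 cells, force-coupled to calcium signalling, were dye-loaded with a no-wash calcium kit. Compound was pin-added after a 10 s baseline. Fluorescence was read kinetically at 1 cycle/s for 180 s, with calcium rises flagged as agonism.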
D1 antagonist: Antagonist of Human D 1 Dopamine Receptor: qHTS; D(1A) dopamine receptor (Homo sapiens), P21728; HEK293 TREx D1 cells, calcium flux, dopamine EC80; hits give low values; activity change, negative = inhibition, % at 10 µM; hit rate 3.2% among 360,000; AID 504652, 2011; in the data active = activity change below about -30%; note: % is set by controls: 0 for no effect and ±100 for the full control effect
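HEK293 T-REx cells expressing inducible, force-coupled D1 receptor; no-wash Ca dye, 30–90 min RT. Cmpd → 180 s read at 1 Hz → EC80 DA → 180 s read.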
D1 PAM: Potentiators of Human D1 Dopamine Receptor: qHTS. potentiation, % at 10 µM. D(1A) dopamine receptor (Homo sapiens), P21728. HEK293 TREx D1 cells, calcium flux, dopamine EC20 potentiation. hit rate 0.036% among 360,000. AID 504651, 2011; in the data active = potentiation above about 30%; note: 0% is about no effect
DRD3 antagonist: qHTS of D3 Dopamine Receptor Antagonist: qHTS; D(3) dopamine receptor (Homo sapiens), P35462; max response, negative = inhibition, %; D3R cells, DiscoveRx beta-arrestin luminescence, antagonist mode; hits give low values; AID 652054, 2013; hit rate 2.5% among 360,000; in the data active = max response below about -50%; note: % is set by controls: 0 for no effect and ±100 for the full control effect
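Cells plated overnight at 1500 cells/well, then exposed to library compounds with dopamine controls for 90 minutes at 37 degrees C. DiscoveRx reagent added for 30–60 minutes at room temperature; luminescence read, quantitative HTS format.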
Active calls of the source: *.

What do the screens show for `C[C@H](CO)N1C[C@H](C)[C@@H](CN(C)C(=O)Nc2ccccc2)Oc2ccc(NS(=O)(=O)c3ccc(F)cc3)cc2C1=O`?
ERG Ets-DNA blk: 0.1%; D3 ag: 37.3*; DRD3 antagonist: 13.0

What do the screens show for `CC[C@H](NC(C)C)[C@H](O)c1ccc(O)c2[nH]c(=O)ccc12`?
D3 ag: 44.6*

Results for COc1cccc(C(=O)CC(=O)C(=O)Nc2ccc(C)cc2Cl)c1 ?
ERG Ets-DNA blk: 10.9%; D3 ag: 9.3; D1 ag: -0.3; D1 antagonist: 15.2; D1 PAM: -8.2; DRD3 antagonist: 5.5

Results for O=c1[nH]nc(Cc2ccc(-c3cccc(Cl)c3)o2)c2ccccc12 ?
ERG Ets-DNA blk: -5.7%; D3 ag: 1.3; D1 ag: 6.9; D1 antagonist: -2.2; D1 PAM: 0.0; DRD3 antagonist: -61.3*

Results for CCOC(=O)N1CCN(c2cc(C)c(C(C)=O)cc2F)CC1 ?
ERG Ets-DNA blk: -2.2%; D3 ag: 7.4; D1 ag: 9.7; D1 antagonist: -41.6*; D1 PAM: -4.2; DRD3 antagonist: 18.5

What do the screens show for `O=C(O)COc1ccc(/C=N/NC(=O)C(O)(c2ccccc2)c2ccccc2)cc1`?
ERG Ets-DNA blk: 2.0%; D3 ag: -17.0; D1 ag: 1.3; D1 antagonist: 18.8; D1 PAM: -4.5; DRD3 antagonist: -1.8

Results for O=C(NNC(=S)Nc1ccccc1)c1cccc(Br)c1 ?
ERG Ets-DNA blk: -16.8%; D3 ag: -22.8; D1 ag: 2.8; D1 antagonist: -22.5; D1 PAM: -3.0; DRD3 antagonist: 4.9

How did Oc1ccc(C[C@@H]2CNCCN2CCc2cccc3ccccc23)cc1 do in these assays?
ERG Ets-DNA blk: 4.7%; D3 ag: -21.0; D1 ag: 8.0; D1 antagonist: -4.3; D1 PAM: -0.1; DRD3 antagonist: -11.1

What do the screens show for `CC(C)c1ccc(OCC(O)CN2CCCC2)cc1` (stereo not given)?
ERG Ets-DNA blk: 9.7%; D3 ag: -12.6; D1 ag: 10.9; D1 antagonist: 13.6; D1 PAM: 3.0; DRD3 antagonist: -7.2

Results for Cc1ccc(NC(=O)c2nc(-c3ccncc3)no2)c(Cl)c1 ?
ERG Ets-DNA blk: 1.3%; D3 ag: -15.9; D1 ag: 11.8; D1 antagonist: -47.4*; D1 PAM: -4.3

How did CC1CCCCC1NC(=O)/C(C#N)=C/c1ccc(F)c(F)c1 (stereo not given) do in these assays?
D3 ag: 4.5; D1 ag: 0.1; D1 antagonist: -45.0*; D1 PAM: -4.3; DRD3 antagonist: 6.9

What do the screens show for `CCCn1c(=O)c(C(=O)Nc2ccccc2C(=O)OCC)c(O)c2ccccc21`?
ERG Ets-DNA blk: -0.7%; D3 ag: 37.0*; D1 ag: 0.2; D1 antagonist: -0.5; D1 PAM: 0.5; DRD3 antagonist: 27.8

How did N#Cc1nc(Cc2cccc3ccccc23)oc1NCCCN1CCOCC1 do in these assays?
ERG Ets-DNA blk: 4.7%; D3 ag: -11.2; D1 ag: 8.3; D1 antagonist: -42.0*; D1 PAM: -11.2; DRD3 antagonist: 8.7

Results for O=C(NCCCN1CCN(c2ccccc2F)CC1)C1CC(=O)N(C2CCCC2)C1 (stereo not given) ?
ERG Ets-DNA blk: -11.1%; D3 ag: 41.1*; D1 ag: 0.9; D1 antagonist: 2.3; DRD3 antagonist: -77.2*

What do the screens show for `C(=C\c1ccccc1)/CN1CCN(C(c2nnnn2Cc2ccccc2)C2CC2)CC1` (stereo not given)?
D3 ag: -3.6; DRD3 antagonist: -61.7*

How did Cc1ccc(C2(CC(=O)Nc3nccs3)CCOC(C(C)C)C2)cc1 (stereo not given) do in these assays?
D3 ag: -0.7; D1 ag: -1.5; D1 antagonist: 17.9; D1 PAM: 10.7; DRD3 antagonist: 39.0

Screens (PubChem BioAssay)
